Bioassay records from PubChem BioAssay.
Only some compounds are listed: those with a hit (about 10% of all), similar ones and a draw of the others.
ALDH1A1 block = ALDH1A1 (human) enzyme inhibition; P00352; Purified ALDH1A1, NADH fluorescence, propionaldehyde substrate; Potency, µM (top dose mostly 75.3 µM), without a hit: at the highest dose activity, negative = inhibition, hits mostly inhibitors; 220,000 tested, 7.3% active;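 further: potency means the concentration at half of the fitted maximal effect; plate controls were no enzyme wells and a reference inhibitor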
Target sequence (P00352 whole entry, looked up): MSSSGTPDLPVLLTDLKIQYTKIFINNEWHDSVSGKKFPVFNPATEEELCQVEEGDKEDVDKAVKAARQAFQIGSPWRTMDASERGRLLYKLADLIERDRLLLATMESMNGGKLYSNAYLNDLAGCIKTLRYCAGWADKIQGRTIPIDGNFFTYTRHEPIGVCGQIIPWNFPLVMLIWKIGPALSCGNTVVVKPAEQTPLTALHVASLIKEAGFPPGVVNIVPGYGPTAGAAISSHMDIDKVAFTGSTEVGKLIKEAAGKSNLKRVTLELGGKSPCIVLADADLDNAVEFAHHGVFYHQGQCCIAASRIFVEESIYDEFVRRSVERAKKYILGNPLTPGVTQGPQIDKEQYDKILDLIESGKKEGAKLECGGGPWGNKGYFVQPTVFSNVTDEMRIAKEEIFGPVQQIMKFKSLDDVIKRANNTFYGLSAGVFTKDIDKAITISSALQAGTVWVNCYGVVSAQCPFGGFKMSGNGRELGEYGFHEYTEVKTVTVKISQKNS
ALOX12 inhib = inhibitors of human 12-lipoxygenase (ALOX12). Potency, µM (series often up to 57.1 µM), for inactives: at the highest dose activity change, negative = inhibition, hits mostly inhibitors. 150,000 tested, 0.12% active. purified 12-hLO, xylenol orange hydroperoxide absorbance. P18054; active means well fitted inhibition curve with a large enough effect; inconclusive means small, poorly fitted or top-dose-only effect; further: potency means the concentration at half of the fitted maximal effect; nearly all actives have a fitted effect of over 55% in size
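Xylenol orange chromogenic assay: hydroperoxide from 12hLO oxidises Fe(II), giving red-shifted Fe(III)-XO absorbance. Conditions: 150 nM enzyme, 40 uM arachidonic acid, 25 mM Hepes pH 7.0, 0.01% Triton X-100, 30 min, room temperature.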
PNC inhibitor = inhibitors of perinucleolar compartment assembly; PC3M PTB-GFP, PNC prevalence imaging, 16 h; active compounds read low; activity change (PNC), negative = inhibition, % at 10 µM; 140,000 tested, 3.1% active;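 active means readout at or below -70, meaning at least 70% loss of cells showing the perinucleolar compartment, a nuclear body marking cancer cells; inconclusive means readout between -30 and a set limit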;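 further: plate controls were DMSO wells for no effect and camptothecin positive control wells for full effect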
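PC3M cells stably expressing PTB-GFP, 750–1000 cells/well, treated 16 h at 37 °C with compound (23 nl of library stock), in duplicate. After paraformaldehyde fixation and Hoechst stain, imaged at 20x; PNC prevalence scored by image analysis.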
LMNA splice mod = modulators of lamin A splicing. HeLa LMNA splicing GFP/RFP minigene ratio, 48 h. Potency, µM (series often up to 46.1 µM), for inactives: top-dose ratio change, negative = inhibition, usual class: inhibitors. 200,000 tested, 0.01% active; active means well fitted inhibition curve with a large enough effect in the signal ratio, with a control signal flat, not every such curve was filed as active; inconclusive means small, poorly fitted or top-dose-only effect, or effect the other way, or a change in a side signal; the % refers to the signal ratio; further: potency means the concentration at half of the fitted maximal effect
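S3 HeLa stable clones carrying a lamin A-EGFP splicing minigene plus DsRed2 were seeded at 600 cells/well in Opti-MEM with 2% FBS, pin-dosed and incubated 48 h at 37°C. Acumen cytometry (488 nm) gave the GFP/RFP total-intensity ratio.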
HPGD inh = blocks human HPGD enzyme activity; purified HPGD, NADH fluorescence kinetic, PGE2 substrate; Potency, µM, for inactives: top-dose activity change, negative = inhibition, hits mostly inhibitors; AID 894; 150,000 tested, 4.3% active; further: potency means the concentration at half of the fitted maximal effect
Target sequence (P15428 whole entry, looked up): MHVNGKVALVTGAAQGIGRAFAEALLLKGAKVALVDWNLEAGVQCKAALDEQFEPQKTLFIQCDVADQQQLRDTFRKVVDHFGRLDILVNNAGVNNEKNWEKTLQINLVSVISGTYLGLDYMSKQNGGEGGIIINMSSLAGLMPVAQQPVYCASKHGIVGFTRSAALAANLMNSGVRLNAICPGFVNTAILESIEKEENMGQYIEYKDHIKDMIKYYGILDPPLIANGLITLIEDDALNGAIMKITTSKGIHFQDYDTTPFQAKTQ
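NADH formation kinetics: reaction with 30 uM PGE2 and 1 mM NAD+ (final), 20 nM enzyme, Tris-HCl pH 8 with Tween 20, after 15 min compound preincubation at room temperature. Fluorescence change, last versus first of five reads.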
An asterisk follows results filed as active; ? = inconclusive; · = no result shown; [ ] = remark or other dose. Unless noted, the call rests on the fitted dose curve; in most records, active means well fitted inhibition curve with a large enough effect (not every such curve was filed as active); inconclusive means small, poorly fitted or top-dose-only effect, or another doubt; inactive means no such curve, though single readings can be large or run the other way. Unless noted, on the % scale 0 is the no-effect control and ±100 the full control effect.

SMILES	ALDH1A1 block	ALOX12 inhib	PNC inhibitor	LMNA splice mod	HPGD inh
COc1ccc(-n2c(C)cc(/C=C(\C#N)C(=O)NCc3ccco3)c2C)cc1	10.0%	-2.3%	37.5	11.4%	?
O=C(COC(=O)Cn1cnc2ccccc21)Nc1ccc2c(c1)C(=O)c1ccccc1C2=O	0.631µM*	-3.9%	36.4	-14.1%	-25.6%
CNC(=O)C1CCC(Cn2c(=O)c3sccc3n(CC(=O)Nc3cc(C)cc(C)c3)c2=O)CC1 (configuration not stated)	·	·	·	-0.6%[46 µM]	·
CN(C)c1ccc(C2=NOC(CN3C(=O)c4ccccc4S3(=O)=O)C2)cc1 (configuration not stated)	15.8µM*	-2.0%	-24.0	?	?
CCc1nnc(NC(=O)CSc2nnc(-c3ccoc3C)n2-c2cccc(C)c2)s1	?	-16.0%	-95.8*	9.5%	-6.5%
COCCNC(=O)C(=O)N/N=C/c1ccc(C(=O)OC)cc1	1.9%	·	·	12.1%[46 µM]	·
COc1ccccc1NC(=O)CN1C(=O)C(C)SC(C)C1=O (configuration not stated)	8.8%	-0.2%	-99.0*	-9.5%	-3.2%
COc1ccc(C2/C=C\CN(S(=O)(=O)c3ccc(C)cc3)CC(=O)N2Cc2cccc(F)c2)cc1 (configuration not stated)	1.7%	-2.5%[0.00818 µM]	·	·	-12.4%
Cc1c(C(=O)c2ccc(Cl)c([N+](=O)[O-])c2)c2ccccn2c1CCC#N	?	-1.3%	11.9	-1.9%	-17.2%
CCC/C=C(\CCC)C(NC(=O)c1ccc(C(F)(F)F)cc1)c1ccc(C(F)(F)F)cc1 (configuration not stated)	-1.6%	-0.6%	·	·	-3.0%
O=C(CN1C(=O)C2C3C=CC(C3)C2C1=O)N1CC(=O)N(CCc2ccccc2)C(=O)C1 (configuration not stated)	28.2µM*	-4.4%	-5.6	-6.8%	-4.2%
Nc1c(NCc2ccccc2)c2ccccc2oc1=O	22.4µM*	-23.3%	8.4	-10.8%	?
CCC(C)/C(C)=N/NC(=O)c1ccc(CSc2nc3ccccc3s2)cc1 (configuration not stated)	20µM*	-0.6%	2.7	?	20µM*
Cc1nc2ccccn2c1C(=O)NN	2.24µM*	3.3%	22.6	-15.1%	·
COCCNC(=O)/C(C#N)=C/c1cc(C)n(-c2ccc(C)cc2)c1C	5.62µM*	·	·	?	·
Cc1ccc(Cl)cc1N1CCN(S(=O)(=O)c2ccc3[nH]c4c(c3c2)CCCCC4)CC1	·	·	·	-10.5%[46 µM]	·
CCC1CCCCN1S(=O)(=O)c1ccc(C(=O)Nc2sc3c(c2C(N)=O)CCC3)cc1 (configuration not stated)	·	·	·	2.3%[46 µM]	·
COC(=O)CC1C(=O)NCCN1C(=O)CSc1nc2ccc([N+](=O)[O-])cc2s1 (configuration not stated)	?	·	·	-5.2%[9.22 µM]	·
COc1ccc(C2C(=O)N(C3CCCCCC3)CC(=O)N2CCc2ccccc2)cc1 (configuration not stated)	·	·	·	-7.5%[46 µM]	·
FC(F)(F)c1cccc(NC(=S)NNC(=S)NCc2ccccc2)c1	0.562µM*	?	-2.5	?	?
COc1ccc(N=C2S/C(=C\c3cc(C)n(C)c3C)C(=O)N2CC(C)C)cc1	2.51µM*	-20.9%	68.4	16.7%	-23.2%
NS(=O)(=O)c1ccc(CCNCC(=O)N2CCC(Cc3ccccc3)CC2)cc1	10µM*	·	·	·	·
Oc1ccc(Br)cc1C=Nc1ccc2c3c(cccc13)CC2	?	-7.0%	-98.5*	-1.0%	?
C/C(=C/C(=O)N1CCc2ccccc21)C(=O)O	?	11.5%	-11.0	-10.3%	-17.1%
Cn1cc(C=C2C(=O)CC(C)(C)CC2=O)c2ccccc21	1.26µM*	-1.8%	15.5	-7.7%	-9.8%
SMILES	ALDH1A1 block	ALOX12 inhib	PNC inhibitor	LMNA splice mod	HPGD inh
CCN(CC)S(=O)(=O)c1cccc(NC(=O)/C=C/c2cccc([N+](=O)[O-])c2)c1	7.94µM*	-4.6%	7.0	-14.6%	-11.7%
O=C(CN1CCN(C(=O)N2CCOCC2)CC1)Nc1ccc(Br)cc1	17.8µM*	-5.0%	20.1	0.0%	-6.8%
CCCN(CCC)C(=O)CSc1nc2ccccc2c(=O)n1C1CCCC1	-5.2%	1.0%	?	?	-11.2%
CCc1ccc(C(=O)CCC2CCCCC2=O)cc1 (configuration not stated)	?	-0.3%	38.3	0.2%	15.8µM*
C=C(C)CSC1=C(C#N)C(c2ccccc2)CC(=O)N1 (configuration not stated)	6.31µM*	-2.6%	·	·	25.1µM*
COc1ccc(CNC(=S)Nc2ccc(-c3ccccc3)cc2)cc1	-17.3%	·	·	·	·
N#Cc1ccccc1Cn1cc(/C=C/[N+](=O)[O-])c2ccccc21	3.55µM*	-7.2%	-11.2	?	39.8µM*
Cc1cc2oc(C(=O)Nc3cccc(-c4nc5ccccc5o4)c3)c(C)c2cc1C	·	·	·	1.7%[46 µM]	·
CC(=O)Nc1ccccc1C(=O)C(=O)Nc1ccc(C(=O)NCC2CCCO2)cc1 (configuration not stated)	-3.5%	·	·	?	·
S=c1nc[nH]c2c1cnn2-c1ccccc1	3.16µM*	·	·	·	·
CCC(C)NC(=O)C1CCCN1S(=O)(=O)c1ccc(Cl)cc1 (configuration not stated)	6.7%	-1.4%	-118.9*	-3.2%	-11.7%
COc1cccc(NC(=O)NC(C)C2CC3CCC2C3)c1 (configuration not stated)	5.01µM*	·	·	-6.0%[46 µM]	·
Cc1noc(C)c1S(=O)(=O)N1CCc2nc(-c3ccccc3)c3c(c2C1)CO[C@@H](C)C3	0.4%[13.5 µM]	5.0%[11.4 µM]	·	-1.5%[9.22 µM]	-17.2%
O=C(CSc1nc2ccccc2o1)N1CCCC1	-2.1%	1.0%	-26.7	1.7%	25.1µM*
O=C(CSc1nc2ccc(Cl)cc2[nH]1)c1ccc2c(c1)OCO2	17.8µM*	-23.9%	?	0.6%	-15.9%
Cn1cc(C(=O)O)c(=O)c2cc(S(=O)(=O)N3CCCCC3)ccc21	·	·	·	-21.8%[46 µM]	·
COC(=O)CSc1nnnn1-c1cccc2ccccc12	?	-0.5%	-9.9	1.1%	-26.3%
CNC(=O)[C@@H]1O[C@@H](n2cnc3c(N)ncnc32)[C@@H](O)[C@H]1O	·	1.1%	·	·	·
COc1ccc(N2CC(NC(=O)COc3ccccc3F)CC2=O)cc1OC (configuration not stated)	·	·	·	14.6%[46 µM]	·
O=C(O)C(C(=O)/C=C/c1ccco1)=C1SCCS1	12.6µM*	-21.7%	30.3	17.5%	-20.9%
Cc1ccc(/C=C/C(=O)O)cc1S(=O)(=O)NCCCO	-6.6%	0.2%	3.0	-5.7%	4.4%
O=[N+]([O-])c1cc([N+](=O)[O-])c2c(=Nc3ccccc3)n(-c3ccccc3)n(O)c2c1	0.355µM*	·	·	?	·
O=C(NCc1cccs1)c1csc2c1CCCCC2	?	1.2%	-19.0	14.3%	22.4µM*
N#CCCn1cc(/C=C/C(=O)O)c(-c2ccc(F)cc2)n1	12.9%	·	·	-6.0%[46 µM]	·
CCOC(=O)c1ccc(N/N=C/c2cc(Br)cc([N+](=O)[O-])c2O)cc1	-15.6%	·	·	2.5%[9.22 µM]	·
Cc1cc(C)c(C(=O)COC(=O)c2ccc([N+](=O)[O-])o2)cc1C	2µM*	·	·	1.1%[9.22 µM]	·
CCN(c1cc(C)cc(C)c1)S(=O)(=O)c1nnc(NC(=O)C2CCCCC2)s1	·	·	·	13.2%[46 µM]	·
O=c1c2ccccc2nc2n1CC/C2=C\c1ccccc1[N+](=O)[O-]	9.9%	1.8%	45.7	13.2%	-11.2%
